# Measured values taken from PubChem BioAssay (NCATS).
# Records with an inconclusive call do not appear. Entries that show only a call come without a potency. Active and inactive are the calls of the source. The call rests on the fitted dose curve.
# Key:
# [1] = Primary qHTS for inhibitors of MERS-S pseudo-typed particle cell entry (AID 1479149); further: nearly all actives have a fitted effect of over 60% in size; further: potency means the concentration at half of the fitted maximal effect
# [2] = Primary qHTS for Vero E6 cytotoxicity: counterscreen for inhibitors of SARS-S pseudo-typed particle cell entry (AID 1479150)
# [3] = Cytotoxicity counterscreen for inhibitors of SARS-CoV-2 cell entry (AID 1645845); further: nearly all actives have a fitted effect of over 50% in size; further: potency means the concentration at half of the fitted maximal effect
# Procedure, shortened: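 HEK293-ACE2 cells (Expi293F stably expressing human ACE2) seeded overnight, then compound for 1 h plus 48 h at 37C. Viability as ATP content by luminescence; normalized to wells with cells and media-only wells.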
# [4] = Primary qHTS to identify inhibitors of SARS-CoV-2 cell entry (AID 1645846); further: nearly all actives have a fitted effect of over 45% in size; further: potency means the concentration at half of the fitted maximal effect
# Procedure, shortened: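 Entry measured by luciferase signal 48 h after adding SARS-CoV-2-S pseudotyped MLV particles to HEK293-ACE2 cells preincubated 1 h with compounds. Normalisation: bald particles and spike particles.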
# [5] = VSVG counterscreen qHTS to identify inhibitors of SARS-CoV-2 cell entry (AID 1645847); further: potency means the concentration at half of the fitted maximal effect; nearly all actives have a fitted effect of over 65% in size
# Procedure, shortened: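 Luminescence read after 48 h infection at 37 C with VSV-G-pseudotyped MLV particles, following 1 h compound exposure of Expi293F cells stably expressing human ACE2; scaled between bald particle and VSV-G particle wells.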
# [6] = Confirmatory qHTS for VERO E6 Cytotoxicity Assay: Counterscreen for SARS-CoV-2 CPE Assay (AID 1508605); further: nearly all actives have a fitted effect of over 60% in size
# [7] = Confirmatory qHTS for activators (rescue) of SARS-CoV-2 Cytopathic Effect (CPE) (AID 1508606); further: potency means the concentration at half of the fitted maximal effect; nearly all actives have a fitted effect of over 70% in size
# [8] = Confirmatory qHTS to identify inhibitors of SARS-CoV-2 cell entry (AID 1645844); further: potency means the concentration at half of the fitted maximal effect; nearly all actives have a fitted effect of over 45% in size
# Procedure, shortened: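 HEK293-ACE2 cells were pretreated 1 h with compound, then infected with MLV-based pseudoparticles bearing C-terminally truncated Wuhan-Hu-1 spike for 48 h at 37C; luciferase luminescence normalized to spike PP and bald PP wells.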
# [9] = activity change, negative = inhibition: at 57.1 µM (top of the series) unless noted
compound,measurement,setting,value
NCCC(O)(P(=O)(O)O)P(=O)(O)O,Potency,[1],inactive
same,Potency,[2],inactive
same,Potency,[3],inactive
same,Potency,[4]; [9],inactive
CC1(C)O[C@@H]2[C@@H](CO[C@@]3(COS(N)(=O)=O)OC(C)(C)O[C@@H]23)O1,Potency,[1],inactive
same,Potency,[2],inactive
same,Potency,[3],inactive
same,"activity change, negative = inhibition",[4]; [9],-8%
Nc1cc(-c2ccncc2)c[nH]c1=O,Potency,[1],inactive
same,Potency,[2],inactive
same,Potency,[3],inactive
same,Potency,[4]; [9],inactive
O=C(O)c1cn(C2CC2)c2cc(N3CCNCC3)c(F)cc2c1=O,"activity change, negative = inhibition","[4]; SARS-CoV-2 pseudovirus cell entry assay, luminescence, at 11.3 µM (top of the series)",-1.6%
same,"activity change, negative = inhibition","[4]; SARS-CoV-2 pseudovirus cell entry assay, luminescence, at 57.1 µM (top of the series)",4.56%
OCCN1C[C@H](O)[C@@H](O)[C@H](O)[C@H]1CO,Potency,[5],4.29 µM (active)
COC(=O)Nc1nc2ccc(C(=O)c3ccccc3)cc2[nH]1,Potency,[5],1.52 µM (active)
CCOC(=O)N1CCC(=C2c3ccc(Cl)cc3CCc3cccnc32)CC1,Potency,[2],inactive
CN(C)CCCN1c2ccccc2CCc2ccc(Cl)cc21,Potency,[1],11.2 µM (active)
same,Potency,[2],inactive
same,Potency,[4]; [9],28.2 µM (active)
COc1cc2c(c(OC)c1OC)-c1ccc(OC)c(=O)cc1[C@@H](NC(C)=O)CC2,Potency,[1],inactive
same,"activity change, negative = inhibition",[4]; [9],-76.4%
C[C@@H](O[C@H]1OCCN(Cc2n[nH]c(=O)[nH]2)[C@H]1c1ccc(F)cc1)c1cc(C(F)(F)F)cc(C(F)(F)F)c1,Potency,[2],inactive
Nc1nc(=S)c2[nH]cnc2[nH]1,Potency,[1],inactive
same,Potency,[3],7.94 µM (active)
same,Potency,[4]; [9],14.1 µM (active)
CC(C)Nc1cccnc1N1CCN(C(=O)c2cc3cc(NS(C)(=O)=O)ccc3[nH]2)CC1,Potency,[1],inactive
same,Potency,[3],inactive
same,Potency,[4]; [9],inactive
O=C1CCc2cc(OCCCCc3nnnn3C3CCCCC3)ccc2N1,Potency,[2],inactive
CC(CN1c2ccccc2Sc2ccccc21)N(C)C (centres undefined),Potency,[2],inactive
same,Potency,[6],inactive
same,Potency,[7],11.2 µM (active)
same,Potency,[8],13.6 µM (active)
COC(=O)[C@H]1[C@H]2C[C@@H]3c4[nH]c5cc(OC)ccc5c4CCN3C[C@H]2C[C@@H](OC(=O)c2cc(OC)c(OC)c(OC)c2)[C@@H]1OC,Potency,[2],inactive
same,Potency,[6],inactive
same,Potency,[7],10 µM (active)
same,Potency,[3],inactive
same,"activity change, negative = inhibition",[4]; [9],-18.9%
